# Where a chain is given by its changes, count along the chain named.
# Columns and labels:
# Assay in all cases: PBM; 200 nM protein, PBS
# Settings in all cases: dsDNA, one strand shown
# HESX1 = HESX1 (Homo sapiens, UniProt Q9UBX0 95-180)
# SIX6 [1] = target: T1, SIX6 (Homo sapiens, UniProt O95475 114-200, T165G)
# T1 sequence: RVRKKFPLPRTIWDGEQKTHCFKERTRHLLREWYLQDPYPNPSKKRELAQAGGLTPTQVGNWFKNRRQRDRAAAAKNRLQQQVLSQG
# SIX6 [2] = target: T2, SIX6 (Homo sapiens, UniProt O95475 114-200, T165A)
# T2 sequence: T1 sequence with G52A
# HOXA2 [3] = target: HOXA2 (Homo sapiens, UniProt O43364 129-215, R185T)
# Sequence of HOXA2 (Homo sapiens, UniProt O43364 129-215, R185T) (O43364 129-215 R185T): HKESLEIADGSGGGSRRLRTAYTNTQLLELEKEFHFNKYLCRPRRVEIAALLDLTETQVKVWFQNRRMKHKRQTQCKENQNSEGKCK
# MSX2 [4] = target: MSX2 (Homo sapiens, UniProt P35548 130-214, R199I)
# Sequence of MSX2 (Homo sapiens, UniProt P35548 130-214, R199I) (P35548 130-214 R199I): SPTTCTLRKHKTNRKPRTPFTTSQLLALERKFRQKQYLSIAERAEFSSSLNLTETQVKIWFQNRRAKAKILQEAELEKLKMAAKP
# ALX1 [5] = target: ALX1 (Homo sapiens, UniProt Q15699 118-204, L144V)
# Sequence of ALX1 (Homo sapiens, UniProt Q15699 118-204, L144V) (Q15699 118-204 L144V): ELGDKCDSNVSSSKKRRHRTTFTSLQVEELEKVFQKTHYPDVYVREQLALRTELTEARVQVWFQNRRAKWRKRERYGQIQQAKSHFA
# ALX3 [6] = target: ALX3 (Homo sapiens, UniProt O95076 139-225, N203Q)
# Sequence of ALX3 (Homo sapiens, UniProt O95076 139-225, N203Q) (O95076 139-225 N203Q): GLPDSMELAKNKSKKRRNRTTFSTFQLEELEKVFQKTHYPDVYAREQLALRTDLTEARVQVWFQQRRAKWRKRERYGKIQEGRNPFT
# NKX2-6 [7] = target: T3, NKX2-6 (Homo sapiens, UniProt A6NCS4 118-204)
# T3 sequence: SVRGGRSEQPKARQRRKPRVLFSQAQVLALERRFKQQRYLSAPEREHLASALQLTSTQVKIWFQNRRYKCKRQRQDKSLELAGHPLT
# HOXA2 [8] = target: HOXA2 (Homo sapiens, UniProt O43364 129-215, R185K)
# Sequence of HOXA2 (Homo sapiens, UniProt O43364 129-215, R185K) (O43364 129-215 R185K): as the sequence (O43364 129-215 R185T) above, with T57K counted along it
# ALX1 [9] = target: ALX1 (Homo sapiens, UniProt Q15699 118-204, L144R)
# Sequence of ALX1 (Homo sapiens, UniProt Q15699 118-204, L144R) (Q15699 118-204 L144R): as the sequence (Q15699 118-204 L144V) above, with V27R counted along it
# ALX3 [10] = target: ALX3 (Homo sapiens, UniProt O95076 139-225)
# Sequence of ALX3 (Homo sapiens, UniProt O95076 139-225) (O95076 139-225): as the sequence (O95076 139-225 N203Q) above, with Q65N counted along it
# ALX3 [11] = target: ALX3 (Homo sapiens, UniProt O95076 139-225, L168Q)
# Sequence of ALX3 (Homo sapiens, UniProt O95076 139-225, L168Q) (O95076 139-225 L168Q): as the sequence (O95076 139-225 N203Q) above, with L30Q, Q65N counted along it
# NKX2-6 [12] = target: T4, NKX2-6 (Homo sapiens, UniProt A6NCS4 118-204, F151L)
# T4 sequence: T3 sequence with F34L
# ALX3 [13] = target: ALX3 (Homo sapiens, UniProt O95076 139-225, L168V)
# Sequence of ALX3 (Homo sapiens, UniProt O95076 139-225, L168V) (O95076 139-225 L168V): as the sequence (O95076 139-225 N203Q) above, with L30V, Q65N counted along it
# HOXA2 [14] = target: HOXA2 (Homo sapiens, UniProt O43364 129-215, Y150S)
# Sequence of HOXA2 (Homo sapiens, UniProt O43364 129-215, Y150S) (O43364 129-215 Y150S): as the sequence (O43364 129-215 R185T) above, with Y22S, T57R counted along it
# ALX1 [15] = target: ALX1 (Homo sapiens, UniProt Q15699 118-204)
# Sequence of ALX1 (Homo sapiens, UniProt Q15699 118-204) (Q15699 118-204): as the sequence (Q15699 118-204 L144V) above, with V27L counted along it
# ALX3 [16] = target: ALX3 (Homo sapiens, UniProt O95076 139-225, N203S)
# Sequence of ALX3 (Homo sapiens, UniProt O95076 139-225, N203S) (O95076 139-225 N203S): as the sequence (O95076 139-225 N203Q) above, with Q65S counted along it
# HOXA2 [17] = target: HOXA2 (Homo sapiens, UniProt O43364 129-215)
# Sequence of HOXA2 (Homo sapiens, UniProt O43364 129-215) (O43364 129-215): as the sequence (O43364 129-215 R185T) above, with T57R counted along it
# MSX2 [18] = target: MSX2 (Homo sapiens, UniProt P35548 130-214)
# Sequence of MSX2 (Homo sapiens, UniProt P35548 130-214) (P35548 130-214): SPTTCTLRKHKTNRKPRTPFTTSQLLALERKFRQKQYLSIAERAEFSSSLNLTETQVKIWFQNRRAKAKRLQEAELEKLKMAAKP
# MSX2 [19] = target: MSX2 (Homo sapiens, UniProt P35548 130-214, F161Y)
# Sequence of MSX2 (Homo sapiens, UniProt P35548 130-214, F161Y) (P35548 130-214 F161Y): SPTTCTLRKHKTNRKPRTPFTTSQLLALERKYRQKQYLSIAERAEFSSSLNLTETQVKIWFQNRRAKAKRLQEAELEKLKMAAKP
# NKX2-6 [20] = target: T5, NKX2-6 (Homo sapiens, UniProt A6NCS4 118-204, R150C)
# T5 sequence: T3 sequence with R33C
# PITX2 = PITX2 (Homo sapiens, UniProt Q99697 72-157)
# PROP1 [21] = target: PROP1 (Homo sapiens, UniProt O75360 56-141)
# Sequence of PROP1 (Homo sapiens, UniProt O75360 56-141) (O75360 56-141): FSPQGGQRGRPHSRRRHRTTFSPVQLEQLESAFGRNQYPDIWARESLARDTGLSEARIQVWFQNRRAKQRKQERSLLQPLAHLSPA
# PROP1 [22] = target: PROP1 (Homo sapiens, UniProt O75360 56-141, R99H)
# Sequence of PROP1 (Homo sapiens, UniProt O75360 56-141, R99H) (O75360 56-141 R99H): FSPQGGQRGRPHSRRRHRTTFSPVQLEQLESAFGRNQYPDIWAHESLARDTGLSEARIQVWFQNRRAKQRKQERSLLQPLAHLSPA
# PROP1 [23] = target: PROP1 (Homo sapiens, UniProt O75360 56-141, F88S)
# Sequence of PROP1 (Homo sapiens, UniProt O75360 56-141, F88S) (O75360 56-141 F88S): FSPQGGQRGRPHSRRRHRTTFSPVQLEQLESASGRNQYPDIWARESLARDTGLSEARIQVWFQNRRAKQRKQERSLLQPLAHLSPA
# Sequence of HESX1 (Q9UBX0 95-180): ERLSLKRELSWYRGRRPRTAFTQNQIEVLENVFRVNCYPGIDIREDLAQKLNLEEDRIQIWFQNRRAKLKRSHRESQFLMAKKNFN
sequence,measurement,setting,value
GAATTCTA,binding signal,HESX1,"6.97 upbm affinity estimate (log intensity, higher = more binding, comparable within an allelic series)"
CGACACCC,binding signal,SIX6 [1],"10.5 upbm affinity estimate (log intensity, higher = more binding, comparable within an allelic series)"
CCGACACC,binding signal,SIX6 [1],"10.4 upbm affinity estimate (log intensity, higher = more binding, comparable within an allelic series)"
same,binding signal,SIX6 [2],"10.3 upbm affinity estimate (log intensity, higher = more binding, comparable within an allelic series)"
GGTGTAAC,binding signal,SIX6 [1],"10.4 upbm affinity estimate (log intensity, higher = more binding, comparable within an allelic series)"
same,binding signal,SIX6 [2],"10.4 upbm affinity estimate (log intensity, higher = more binding, comparable within an allelic series)"
GCTAATCA,binding signal,HOXA2 [3],"12.5 upbm affinity estimate (log intensity, higher = more binding, comparable within an allelic series)"
same,binding signal,MSX2 [4],"11 upbm affinity estimate (log intensity, higher = more binding, comparable within an allelic series)"
CCGGTTCC,binding signal,HOXA2 [3],"6.98 upbm affinity estimate (log intensity, higher = more binding, comparable within an allelic series)"
same,binding signal,ALX1 [5],"6.06 upbm affinity estimate (log intensity, higher = more binding, comparable within an allelic series)"
same,binding signal,ALX3 [6],"7.77 upbm affinity estimate (log intensity, higher = more binding, comparable within an allelic series)"
same,binding signal,NKX2-6 [7],"9.05 upbm affinity estimate (log intensity, higher = more binding, comparable within an allelic series)"
same,binding signal,HOXA2 [8],"10.1 upbm affinity estimate (log intensity, higher = more binding, comparable within an allelic series)"
same,binding signal,ALX1 [9],"6.02 upbm affinity estimate (log intensity, higher = more binding, comparable within an allelic series)"
same,binding signal,ALX3 [10],"7.63 upbm affinity estimate (log intensity, higher = more binding, comparable within an allelic series)"
same,binding signal,ALX3 [11],"7.69 upbm affinity estimate (log intensity, higher = more binding, comparable within an allelic series)"
same,binding signal,NKX2-6 [12],"9.2 upbm affinity estimate (log intensity, higher = more binding, comparable within an allelic series)"
same,binding signal,ALX3 [13],"7.7 upbm affinity estimate (log intensity, higher = more binding, comparable within an allelic series)"
same,binding signal,HOXA2 [14],"10.4 upbm affinity estimate (log intensity, higher = more binding, comparable within an allelic series)"
same,binding signal,ALX1 [15],"6 upbm affinity estimate (log intensity, higher = more binding, comparable within an allelic series)"
same,binding signal,ALX3 [16],"7.77 upbm affinity estimate (log intensity, higher = more binding, comparable within an allelic series)"
same,binding signal,HOXA2 [17],"6.81 upbm affinity estimate (log intensity, higher = more binding, comparable within an allelic series)"
AAGACACC,binding signal,SIX6 [1],"10.6 upbm affinity estimate (log intensity, higher = more binding, comparable within an allelic series)"
GACACCTC,binding signal,SIX6 [1],"10.4 upbm affinity estimate (log intensity, higher = more binding, comparable within an allelic series)"
CGCCACGC,binding signal,HOXA2 [3],"7.14 upbm affinity estimate (log intensity, higher = more binding, comparable within an allelic series)"
same,binding signal,MSX2 [4],"9.28 upbm affinity estimate (log intensity, higher = more binding, comparable within an allelic series)"
same,binding signal,NKX2-6 [7],"9.43 upbm affinity estimate (log intensity, higher = more binding, comparable within an allelic series)"
same,binding signal,HOXA2 [8],"10.1 upbm affinity estimate (log intensity, higher = more binding, comparable within an allelic series)"
same,binding signal,MSX2 [18],"9.35 upbm affinity estimate (log intensity, higher = more binding, comparable within an allelic series)"
same,binding signal,NKX2-6 [12],"9.12 upbm affinity estimate (log intensity, higher = more binding, comparable within an allelic series)"
same,binding signal,MSX2 [19],"9.31 upbm affinity estimate (log intensity, higher = more binding, comparable within an allelic series)"
same,binding signal,HOXA2 [14],"10.3 upbm affinity estimate (log intensity, higher = more binding, comparable within an allelic series)"
same,binding signal,HOXA2 [17],"7.2 upbm affinity estimate (log intensity, higher = more binding, comparable within an allelic series)"
CTGGCTCC,binding signal,HOXA2 [3],"7.01 upbm affinity estimate (log intensity, higher = more binding, comparable within an allelic series)"
same,binding signal,NKX2-6 [20],"9.34 upbm affinity estimate (log intensity, higher = more binding, comparable within an allelic series)"
same,binding signal,MSX2 [4],"9.47 upbm affinity estimate (log intensity, higher = more binding, comparable within an allelic series)"
same,binding signal,HOXA2 [8],"10.3 upbm affinity estimate (log intensity, higher = more binding, comparable within an allelic series)"
same,binding signal,MSX2 [18],"9.34 upbm affinity estimate (log intensity, higher = more binding, comparable within an allelic series)"
same,binding signal,MSX2 [19],"9.4 upbm affinity estimate (log intensity, higher = more binding, comparable within an allelic series)"
same,binding signal,HOXA2 [14],"10.5 upbm affinity estimate (log intensity, higher = more binding, comparable within an allelic series)"
same,binding signal,HOXA2 [17],"6.91 upbm affinity estimate (log intensity, higher = more binding, comparable within an allelic series)"
AGTGACAC,binding signal,SIX6 [1],"10.6 upbm affinity estimate (log intensity, higher = more binding, comparable within an allelic series)"
same,binding signal,SIX6 [2],"10.5 upbm affinity estimate (log intensity, higher = more binding, comparable within an allelic series)"
AAGTAGAG,binding signal,HESX1,"7.4 upbm affinity estimate (log intensity, higher = more binding, comparable within an allelic series)"
ATTACACC,binding signal,SIX6 [1],"10.7 upbm affinity estimate (log intensity, higher = more binding, comparable within an allelic series)"
same,binding signal,SIX6 [2],"10.7 upbm affinity estimate (log intensity, higher = more binding, comparable within an allelic series)"
same,binding signal,PITX2,"9.68 upbm affinity estimate (log intensity, higher = more binding, comparable within an allelic series)"
ATTTACGC,binding signal,HESX1,"7.63 upbm affinity estimate (log intensity, higher = more binding, comparable within an allelic series)"
AGGTGTCG,binding signal,SIX6 [1],"10.5 upbm affinity estimate (log intensity, higher = more binding, comparable within an allelic series)"
same,binding signal,SIX6 [2],"10.4 upbm affinity estimate (log intensity, higher = more binding, comparable within an allelic series)"
CCCCCCCA,binding signal,HOXA2 [3],"7.25 upbm affinity estimate (log intensity, higher = more binding, comparable within an allelic series)"
same,binding signal,ALX3 [6],"7.7 upbm affinity estimate (log intensity, higher = more binding, comparable within an allelic series)"
same,binding signal,HOXA2 [8],"9.99 upbm affinity estimate (log intensity, higher = more binding, comparable within an allelic series)"
same,binding signal,ALX3 [10],"7.68 upbm affinity estimate (log intensity, higher = more binding, comparable within an allelic series)"
same,binding signal,ALX3 [11],"7.68 upbm affinity estimate (log intensity, higher = more binding, comparable within an allelic series)"
same,binding signal,ALX3 [13],"7.64 upbm affinity estimate (log intensity, higher = more binding, comparable within an allelic series)"
same,binding signal,HOXA2 [14],"10.2 upbm affinity estimate (log intensity, higher = more binding, comparable within an allelic series)"
same,binding signal,ALX3 [16],"7.67 upbm affinity estimate (log intensity, higher = more binding, comparable within an allelic series)"
same,binding signal,HOXA2 [17],"7.37 upbm affinity estimate (log intensity, higher = more binding, comparable within an allelic series)"
CCCCCACG,binding signal,HOXA2 [3],"6.91 upbm affinity estimate (log intensity, higher = more binding, comparable within an allelic series)"
same,binding signal,NKX2-6 [20],"9.26 upbm affinity estimate (log intensity, higher = more binding, comparable within an allelic series)"
same,binding signal,HOXA2 [8],"9.95 upbm affinity estimate (log intensity, higher = more binding, comparable within an allelic series)"
same,binding signal,PROP1 [21],"6.48 upbm affinity estimate (log intensity, higher = more binding, comparable within an allelic series)"
same,binding signal,PROP1 [22],"6.59 upbm affinity estimate (log intensity, higher = more binding, comparable within an allelic series)"
same,binding signal,PROP1 [23],"6.32 upbm affinity estimate (log intensity, higher = more binding, comparable within an allelic series)"
same,binding signal,HOXA2 [14],"10.4 upbm affinity estimate (log intensity, higher = more binding, comparable within an allelic series)"
same,binding signal,HOXA2 [17],"6.93 upbm affinity estimate (log intensity, higher = more binding, comparable within an allelic series)"
GGTTATGA,binding signal,HESX1,"7.26 upbm affinity estimate (log intensity, higher = more binding, comparable within an allelic series)"
ATAACTGC,binding signal,HESX1,"7.57 upbm affinity estimate (log intensity, higher = more binding, comparable within an allelic series)"
TAACTTGA,binding signal,HESX1,"7.21 upbm affinity estimate (log intensity, higher = more binding, comparable within an allelic series)"
GACACCCA,binding signal,SIX6 [1],"10.5 upbm affinity estimate (log intensity, higher = more binding, comparable within an allelic series)"
AAGTGTCA,binding signal,SIX6 [1],"10.5 upbm affinity estimate (log intensity, higher = more binding, comparable within an allelic series)"
same,binding signal,SIX6 [2],"10.5 upbm affinity estimate (log intensity, higher = more binding, comparable within an allelic series)"
same,binding signal,MSX2 [18],"10.6 upbm affinity estimate (log intensity, higher = more binding, comparable within an allelic series)"
same,binding signal,MSX2 [19],"10.5 upbm affinity estimate (log intensity, higher = more binding, comparable within an allelic series)"
CGTATTAC,binding signal,HOXA2 [3],"9.06 upbm affinity estimate (log intensity, higher = more binding, comparable within an allelic series)"
same,binding signal,ALX3 [6],"8.19 upbm affinity estimate (log intensity, higher = more binding, comparable within an allelic series)"
same,binding signal,ALX3 [10],"9.9 upbm affinity estimate (log intensity, higher = more binding, comparable within an allelic series)"
same,binding signal,ALX3 [16],"8.23 upbm affinity estimate (log intensity, higher = more binding, comparable within an allelic series)"
same,binding signal,HOXA2 [17],"9.08 upbm affinity estimate (log intensity, higher = more binding, comparable within an allelic series)"
CCGCCGCA,binding signal,HOXA2 [3],"7.15 upbm affinity estimate (log intensity, higher = more binding, comparable within an allelic series)"
same,binding signal,MSX2 [4],"9.56 upbm affinity estimate (log intensity, higher = more binding, comparable within an allelic series)"
same,binding signal,HOXA2 [8],"10.1 upbm affinity estimate (log intensity, higher = more binding, comparable within an allelic series)"
same,binding signal,MSX2 [18],"9.59 upbm affinity estimate (log intensity, higher = more binding, comparable within an allelic series)"
same,binding signal,MSX2 [19],"9.59 upbm affinity estimate (log intensity, higher = more binding, comparable within an allelic series)"
same,binding signal,HOXA2 [14],"10.4 upbm affinity estimate (log intensity, higher = more binding, comparable within an allelic series)"
same,binding signal,HOXA2 [17],"7.05 upbm affinity estimate (log intensity, higher = more binding, comparable within an allelic series)"
GACACCTA,binding signal,SIX6 [1],"10.6 upbm affinity estimate (log intensity, higher = more binding, comparable within an allelic series)"
same,binding signal,SIX6 [2],"10.5 upbm affinity estimate (log intensity, higher = more binding, comparable within an allelic series)"
GGTAACGA,binding signal,HOXA2 [3],"9.98 upbm affinity estimate (log intensity, higher = more binding, comparable within an allelic series)"
same,binding signal,HOXA2 [8],"12.2 upbm affinity estimate (log intensity, higher = more binding, comparable within an allelic series)"
same,binding signal,HOXA2 [14],"10.8 upbm affinity estimate (log intensity, higher = more binding, comparable within an allelic series)"
same,binding signal,HOXA2 [17],"10 upbm affinity estimate (log intensity, higher = more binding, comparable within an allelic series)"
AACCTAAT,binding signal,HOXA2 [3],"10.5 upbm affinity estimate (log intensity, higher = more binding, comparable within an allelic series)"
same,binding signal,HOXA2 [8],"12.1 upbm affinity estimate (log intensity, higher = more binding, comparable within an allelic series)"
same,binding signal,HOXA2 [14],"10.6 upbm affinity estimate (log intensity, higher = more binding, comparable within an allelic series)"
same,binding signal,HOXA2 [17],"10.3 upbm affinity estimate (log intensity, higher = more binding, comparable within an allelic series)"

# Source: article PMC11006913
